We go through 39 molecules from PubChem BioAssay AID686996 (Broad Institute, 2013).

Several values for one entry are separate records, joined by “and”; a condition that tells them apart may be missing. Identical values can stand only once. Among all 350,000 compounds or so, about 1,900 (0.54%) were called active.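 How the source made its calls: active means mean inhibition across replicates at least about 35%, with every replicate also reaching that limit (limit read from the data); inconclusive means only one of the two criteria met; inactive means neither criterion met.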 The sample as a whole holds a higher share of actives than the screen did.

Chain of Caspase-6 (Homo sapiens) (P55212 24-179 limits assumed): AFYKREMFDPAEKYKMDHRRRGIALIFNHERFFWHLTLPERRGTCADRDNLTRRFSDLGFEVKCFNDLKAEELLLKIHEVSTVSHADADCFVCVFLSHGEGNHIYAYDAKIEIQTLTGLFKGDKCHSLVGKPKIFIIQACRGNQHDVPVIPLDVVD
Chain of Caspase-6 (Homo sapiens) (P55212 194-293 limits assumed): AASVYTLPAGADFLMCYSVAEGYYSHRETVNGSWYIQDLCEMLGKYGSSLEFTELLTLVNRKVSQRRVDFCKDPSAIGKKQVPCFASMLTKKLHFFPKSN

The experiment has as its target Caspase-6 (Homo sapiens) (UniProt P55212). As to the kind of experiment: human caspase-6 inhibitors, primary screen, biochemical, VEID-R110 fluorescence, single point, set 2 (AID 686996).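 Further: 0% = median of neutral control wells and 100% = no fluorescence left.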 As to conditions: purified caspase-6, Z-VEID-R110 cleavage fluorescence; at 12.5 µM; stronger effect = higher value.
In general, inhibition refers to the drop in the measured response relative to a control, in per cent. For `CCOc1ccc(C(=O)NCC(=O)N2CCCCCCC2)cc1OCC`, the inhibition is -0.226% (inactive).

On to `Cc1ccc(S(=O)(=O)Nc2ccc3c(c2)C(=O)N([C@@H](C)CO)C[C@@H](C)[C@H](CN(C)Cc2ccc(Cl)c(Cl)c2)OCCCC[C@@H](C)O3)cc1`, for which the inhibition was -0.785% (inactive).

In the case of `C[C@H](CO)N1C[C@H](C)[C@H](CN(C)Cc2cncnc2)Oc2cc(-c3ccccc3F)ccc2S1(=O)=O`, the inhibition is -1.88% (inactive).

With `Oc1ccc(/C=N/N(Cc2ccccc2)c2ccccc2)cc1`, the inhibition is -0.437% (inactive).

Consider `Cc1ccc(S(=O)(=O)N2CCN(C(=O)COC(=O)c3c(C)cc(C)cc3C)CC2)c(C)c1`, for which the inhibition was 0.238% (inactive).

As for `C[C@@H]1CN([C@@H](C)CO)C(=O)c2cc(NC(=O)Nc3ccc4c(c3)OCO4)ccc2O[C@@H](C)CCCCO[C@@H]1CN(C)S(=O)(=O)c1cccs1`, the inhibition is -0.287% (inactive).

Turning to `C[C@H](O)C#Cc1ccc2c(c1)O[C@H](CN(C)Cc1cccnc1)[C@H](C)CN([C@H](C)CO)S2(=O)=O`, the inhibition was -2.82% (inactive).

Regarding `Cc1cc(/C=C2/SC(=O)N(CC(=O)OC(C)C)C2=O)c(C)n1C`, the inhibition is 1.11% (inactive).

`O=C(c1ccc2c(c1)OCO2)N1CC(=O)N2[C@H](C1)[C@@H](c1ccc(C#Cc3ccccc3)cc1)[C@@H]2CO`: the inhibition was -1.08% (inactive).

`O=C1C[C@@](C(=O)NCC(F)(F)F)(c2ccc([N+](=O)[O-])cc2)[C@@H](c2ccc(CO)cc2I)N1C1CCCCC1`: the inhibition is 2.45% (inactive).

Take `CS(=O)(=O)c1ccc2c(c1)SC1=NC(=O)/C(=C/c3ccco3)C(=N)N12`: the inhibition was 56.4% (active).

Turning to `CC(C(=O)Nc1ccc(O)c(C(=O)O)c1)N1C(=O)/C(=C/c2cccs2)SC1=S` (centres undefined), the inhibition was 27.5% (inactive).

`CC(C)CN1C(=O)CN(S(C)(=O)=O)CC1(C)C(=O)NCc1ccccc1` (centres undefined): the inhibition is -0.689% (inactive).

For the molecule `COCCNC(=O)Nc1ccc2nc(-c3ccco3)c(-c3ccco3)nc2c1`, the inhibition is 79.9% (active).

For `C[C@@H](O)C#Cc1cnc2c(c1)C(=O)N([C@@H](C)CO)C[C@H](C)[C@@H](CN(C)CC1CCCCC1)O2`, the inhibition was 2.32% (inactive).

Consider `CCO[C@H]1OC(C(=O)N2CCCCCCC2)=C[C@@H](c2ccc(C(F)(F)F)cc2)[C@@H]1CCCO`, for which the inhibition was -1.98% (inactive) and 3.38% (inactive).

With `CN1C(=O)c2cc(NC(=O)C3CC3)ccc2OC[C@@H]2O[C@@H](CC(=O)NCC3CCCCC3)CC[C@@H]21`, the inhibition was -1.04% (inactive).

Regarding `O=C(N[C@@H]1CC[C@@H](CC(=O)N2CCc3ccccc3C2)O[C@H]1CO)C1CC1`, the inhibition was -3.42% (inactive).

Consider `C[C@@H]1C[C@@H]2O[C@H]2/C=C\C=C\C(=O)Cc2c(Cl)c(O)cc(O)c2C(=O)O1`, for which the inhibition is 37.4% (active).

On to `O=C(OCC(=O)N1CCN(c2ccccc2)CC1)c1ccc([N+](=O)[O-])s1`, for which the inhibition was 22% (inactive).

In the case of `C/C=C/c1ccc([C@@H]2[C@H](CO)N(S(=O)(=O)Cc3ccccc3)C23CN(C(=O)C2CCOCC2)C3)cc1`, the inhibition was 0.958% (inactive).

Consider `C[C@@H]1CCCCO[C@H](CN(C)C(=O)Cc2ccccc2)[C@H](C)CN([C@H](C)CO)C(=O)c2cc(NS(=O)(=O)c3cn(C)cn3)ccc2O1`, for which the inhibition is -3.5% (inactive).

`N#C[C@H]1[C@@H](c2ccc(C3=CCCCC3)cc2)[C@@H](CO)N1C(=O)Cc1ccncc1`: the inhibition was 0.643% (inactive).

As to `N#CC1=C(N)Oc2n[nH]c(CSc3ccccc3)c2C12C(=O)Nc1ccccc12` (centres undefined), the inhibition is 7.38% (inactive).

As to `CCN(CC)CCCC(C)n1c2nc(=O)[nH]c(=O)c-2nc2cc(Cl)ccc21` (centres undefined), the inhibition is 81.9% (active).

For `O=C(O)CCn1c(O)c(C=C2N=c3ccccc3=N2)sc1=S`, the inhibition was 35.5% (active).

As to `Cc1cc(/C=C2/SC(=O)N(CC(=O)N3CCCC3)C2=O)c(C)n1C`, the inhibition is 1.51% (inactive).

For the molecule `CCS(=O)(=O)N1CC2(CN(Cc3cc(F)ccc3F)[C@@H](CO)c3c2c2ccc(OC)cc2n3C)C1`, the inhibition is -1.32% (inactive).

As for `Cc1ccccc1-c1ccc2c(c1)O[C@@H](CN(C)Cc1ccncc1)[C@@H](C)CN([C@H](C)CO)S2(=O)=O`, the inhibition is 2.69% (inactive).

As for `O=S(=O)(c1cc(Cl)ccc1Cl)N1CCN(Cc2ccco2)CC1`, the inhibition was 4.43% (inactive).

With `Cc1cc(C)cc(C(=O)NC2C(=O)N3C(C(=O)O)=C(CSc4nnc(C)s4)CSC23)c1` (centres undefined), the inhibition is 9.95% (inactive).

Take `CCOC(CNC(=O)C1CCN(S(=O)(=O)c2ccc3nc4c(c(C(=O)O)c3c2)CC(C)CC4)CC1)OCC` (centres undefined): the inhibition is 33.4% (inactive).

Take `O=C(O)C(c1ccccc1)N1C(=O)/C(=C\c2ccc(-c3cccc(Cl)c3)o2)SC1=S` (centres undefined): the inhibition is 89.6% (active).

As to `N#C[C@H]1[C@@H](c2ccccc2C2=CCCC2)[C@H](CO)N1C(=O)c1cccc(F)c1`, the inhibition is 0.224% (inactive).

As to `N#Cc1c(C(F)(F)F)cc(-c2ccc(Cl)cc2)nc1SCC(=O)O`, the inhibition was -2.92% (inactive).

On to `COCC(=O)N1[C@@H](CO)[C@H](c2ccccc2)C12CN(C(=O)NC1CCCCC1)C2`, for which the inhibition was -0.716% (inactive).

Turning to `COc1ccc(S(=O)(=O)Nc2ccc3c(c2)CC(=O)N([C@@H](C)CO)C[C@@H](C)[C@@H](CN(C)Cc2ccc(C(=O)Nc4ccccc4N)cc2)O3)cc1`, the inhibition is -1.35% (inactive).

Consider `CN(C)CCCNC(=O)C[C@H]1CC[C@H]2[C@@H](COC[C@H](O)CN2C(=O)c2ccncc2)O1`, for which the inhibition is 0.773% (inactive).

For `COc1ccccc1CCC(=O)OCC(=O)N1CCN(S(=O)(=O)c2ccc(C)cc2C)CC1`, the inhibition was 0.558% (inactive).
